Bioassay records (PubChem BioAssay)
Most compounds without a hit are left out; they make up all but 1.1% or so of the library.
Eya2 phos inh: qHTS Assay for Inhibitors of the Phosphatase Activity of Eya2; Protein phosphatase EYA2 (Homo sapiens), O00167; hit rate 0.006% among 330,000; Potency, µM (top dose mostly 76.9 µM), for inactives: at the top dose activity, negative = inhibition, most hits filed as inhibitors; recombinant Eya2, OMFP fluorescence dephosphorylation (OMFP is methylfluorescein phosphate)
Target sequence (O00167 whole entry, looked up): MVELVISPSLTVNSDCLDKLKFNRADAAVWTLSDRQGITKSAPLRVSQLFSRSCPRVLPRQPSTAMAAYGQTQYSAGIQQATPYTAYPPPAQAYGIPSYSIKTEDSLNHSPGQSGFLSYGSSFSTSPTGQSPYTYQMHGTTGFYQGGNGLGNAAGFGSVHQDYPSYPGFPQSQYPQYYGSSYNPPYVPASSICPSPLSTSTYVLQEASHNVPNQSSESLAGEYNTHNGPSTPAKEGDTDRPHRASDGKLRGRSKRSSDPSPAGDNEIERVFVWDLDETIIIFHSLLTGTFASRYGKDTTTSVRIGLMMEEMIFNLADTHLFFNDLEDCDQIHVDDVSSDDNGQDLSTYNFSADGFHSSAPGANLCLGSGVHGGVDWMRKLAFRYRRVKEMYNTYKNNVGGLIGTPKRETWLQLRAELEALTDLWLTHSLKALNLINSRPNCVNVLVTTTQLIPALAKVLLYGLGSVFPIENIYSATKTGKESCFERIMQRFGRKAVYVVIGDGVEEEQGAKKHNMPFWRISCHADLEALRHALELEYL
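Eya2 (0.2 uM) preincubated 10 min at ambient with compound, then OMFP substrate added at 50 uM; 10 min reaction in 50 mM HEPES pH 7.5, 50 mM NaCl, 5 uM MgCl2, 0.05% BSA, 1 mM DTT. Fluorescence read at Ex 485/Em 525 nm.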
rTrxR1 inhibitor: qHTS Assay for Inhibitors of Mammalian Selenoprotein Thioredoxin Reductase 1 (TrxR1): qHTS; recombinant rTrxR1, NADPH fluorescence consumption, selenite substrate; AID 588453, 2011; hit rate 1% among 390,000; Potency, µM (highest dose often 114 µM), inactives show at the top dose activity change, negative = inhibition, usual class: inhibitors; further: nearly all actives have a fitted effect of over 65% in size
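Rat TrxR1 (90 nM in the dispensed reagent) was pre-reduced with 400 uM NADPH for 5 min at room temperature, then incubated with compound for 15 min. After 400 uM selenite was added, NADPH fluorescence (Ex 340/Em 450 nm) was followed for 8 min.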
RGS4 inh: Inhibitors of Regulator of G Protein Signaling (RGS) 4: qHTS | AID 504845, 2011 | Regulator of G-protein signaling 4 (Homo sapiens), P49798 | Transcreener GDP fluorescence polarization, RGS4-accelerated GTP hydrolysis | Potency, µM (highest dose often 114 µM), for inactives: top-dose activity change, negative = inhibition, hits mostly inhibitors | hit rate 0.039% among 390,000; further: nearly all actives have a fitted effect of over 75% in size
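MLSMR compounds (23 nl, pin-transferred) preincubated 10 min at room temperature with a 500nM (2x) first reagent, then RGS4 at 900nM (2x) plus Transcreener GDP mix added; fluorescence polarization (620/688 nm) read before and after 90 min at 30 °C.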
TrxR1 substrate: qHTS Assay for Substrates of Mammalian Selenoprotein Thioredoxin Reductase 1 (TrxR1): qHTS. hit rate 0.01% among 390,000. Thioredoxin reductase 1, cytoplasmic (Rattus norvegicus), O89049. Potency, µM (series often up to 114 µM), inactives show at the top dose activity change, negative = substrate turnover. AID 588456, 2011. purified TrxR1 substrate turnover, NADPH consumption readout; further: nearly all actives have a fitted effect of over 50% in size
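Rat TrxR1, dispensed at 90 nM, was prereduced with 400 uM NADPH (final) for 5 min at ~22 deg C, then incubated with compound 15 min before 400 uM selenite. A first-read NADPH fluorescence drop versus no-compound background flagged substrates.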
mIDH1 inhibitor: qHTS for Inhibitors of mutant isocitrate dehydrogenase 1 (IDH1): qHTS; Isocitrate dehydrogenase [NADP] cytoplasmic (Homo sapiens), O75874; IDH1-R132H enzyme, NADPH consumption, diaphorase/resazurin fluorescence; Potency, µM (titrated, usually from 76.6 µM), inactives show at the top dose activity change, negative = inhibition, most hits filed as inhibitors; hit rate 0.093% among 390,000; AID 602179, 2012; further: nearly all actives have a fitted effect of over 65% in size
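IDH1-R132H (0.5 ug/mL) preincubated 30 min with compound, then NADPH (0.016 mM) and alpha-KG (2 mM) added; 80 min at RT, pH 7.5. Remaining NADPH coupled via diaphorase/resazurin to fluorescence (540/590 nm); concentration-response curves normalized to no-enzyme control.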
* hit, by the source's call; ? = inconclusive; · = not tested or not shown; [ ] = dose if it differs, or a comment. The call rests on the fitted dose curve; in most records, active means well fitted curve in the direction sought with a large enough effect; inconclusive means small, poorly fitted or top-dose-only effect, or another doubt; inactive means no such curve, though single readings can be large; an effect the other way counts as inactive or inconclusive. On the % scale 0 is the no-effect control and ±100 the full control effect; potency means the concentration at half of the fitted maximal effect.

SMILES	Eya2 phos inh	rTrxR1 inhibitor	RGS4 inh	TrxR1 substrate	mIDH1 inhibitor
CCCn1cnc2c(Sc3c([N+](=O)[O-])ncn3C)nc(N)nc21	·	3.2µM*	8%	-4%	1%
COc1ccccc1NC(=O)c1c(NCc2ccc(C)o2)sc2c1CCCCC2	·	14µM*	?	2%[57.1 µM]	-5%
COc1cc(NC(=O)CN(c2cc(C)cc(C)c2)S(=O)(=O)c2c(C)[nH]c(=O)[nH]c2=O)cc(OC)c1	-15%	19%	-22%[56.9 µM]	-3%	12%
CCc1ccc(/C=C/C(=O)C2C(=O)c3ccccc3C2=O)cc1	10%	-21%	-30%	-20%	2%
Cc1ccc(NC(=O)/C(C#N)=C/c2cc(C)n(-c3ccc(F)cc3)c2C)cc1C	·	-7%	15%	24%	4%
O=C1C=CC(=O)N1c1cccc(-c2ccccc2)c1	-2%	2.5µM*	?	7%[57.1 µM]	0%
CCOc1ccc(NC(=O)c2nc(S(=O)(=O)Cc3ccc(C)cc3)ncc2Cl)cc1	·	?	·	-5%	·
Cc1ccc(S(=O)(=O)CCC(=O)OCC(=O)c2cc(C)ccc2C)cc1	-4%	-3%	5%	-8%	2%
C=CCC(O)(CCN1CCCCC1)c1ccccc1 (stereo unspecified)	-17%	5%[57.1 µM]	-14%	10%[57.1 µM]	6%
Cc1nnc(NC(=O)CSc2ccc(-c3ccco3)nn2)s1	-11%	18µM*	-40%	10%	2%
CC(=O)Nc1ccc(C2=NNC(=Nc3ccc(S(=O)(=O)N4CCOCC4)cc3)SC2)cc1	-11%	-2%	-28%	-8%	13µM*
O=C(NCc1ccccc1Cl)C1CCCN(c2ncnc3onc(-c4ccc(F)cc4)c23)C1 (stereo unspecified)	·	30%	-12%	5%	-10%
S=c1sc2c(N3CCOCC3)ncnc2n1-c1ccccc1	-2%	8%[57.1 µM]	-5%	3%[57.1 µM]	-2%
CCOC(=O)c1ccc(N2C(=O)C=CC2=O)cc1	1%	8.9µM*	?	9%	4%
CC(Sc1nnc(-c2ccncc2)n1C)C(=O)NCC(=O)Nc1ccc(F)c(F)c1F (stereo unspecified)	·	·	·	·	8%
COc1ccc(NC(=O)Cn2c(-c3ccc(F)cc3)cc(C(C)=O)c2C)c(OC)c1	·	13%[57.1 µM]	0%	2%[57.1 µM]	6%
N#Cc1nccnc1S(=O)(=O)c1cccs1	-11%	0.32µM*	-24%	9%[57.1 µM]	5%
CC1(CC(=O)O)SC(=O)NC1=O (stereo unspecified)	-17%	10%	24%	-3%	-2%
CCc1ccc(-n2c(=O)c3c(C)c(C(=O)N(C)C)sc3n(Cc3ccccc3C#N)c2=O)cc1	·	18%[57.1 µM]	0%	7%[57.1 µM]	0%
c1coc(-c2nc3c([nH]2)CCc2nonc2-3)c1	-35%	22µM*	-4%	12%	8%
CCS(=O)(=O)c1ncc(Cl)c(C(=O)NCc2ccccc2)n1	·	5.6µM*	-18%	4%	·
CC1=CN2C(=N)/C(=C/c3ccc([N+](=O)[O-])o3)C(=O)N=C2S1	2%	2.5µM*	?	-16%	-4%
O=C(Cn1nnc(-c2ccc(F)cc2)n1)OCC(=O)c1ccccc1	-1%	?	-20%	0%	7%
O=C(Oc1ccccc1N1C(=O)C2CCCCC2C1=O)c1ccccc1 (stereo unspecified)	-4%	-3%	61%	-4%	-1%
Cc1ccc(NC(=S)Nc2cccc3cnccc23)c(C)c1	20%	2%[57.1 µM]	-25%	4%[57.1 µM]	3%
SMILES	Eya2 phos inh	rTrxR1 inhibitor	RGS4 inh	TrxR1 substrate	mIDH1 inhibitor
CN(C)C(=O)NC1c2ccccc2-c2ccccc21	1%	-8%	20%	-10%	4%
Cc1nc(SCC(=O)N(C)Cc2ccco2)c2c(C)c(C)sc2n1	12%	22µM*	-42%[56.9 µM]	-7%	-1%
CCN(CC)S(=O)(=O)c1ccc(OC)c(NC(=O)/C=C/c2ccco2)c1	-9%	18µM*	-4%[11.4 µM]	-4%	-1%
Clc1nnc(N/N=C/c2ccccc2)c2ccccc12	-12%	7%[57.1 µM]	13%	3%[57.1 µM]	2%
COc1ccc(CCN(C)CCC(=O)Nc2cccc(C)c2)cc1OC	15%	19%	30%	6%	8%
COc1ccc(-c2nnc(C)c3nocc23)cc1	-7%	20µM*	-21%	-6%	2%
Cc1ccc2cc(CN(CCCN3CCOCC3)C(c3nnnn3Cc3ccco3)C(C)C)c(=O)[nH]c2c1C (stereo unspecified)	·	10µM*	-34%	-3%	-5%
C=C1C(=O)[C@@]23[C@H](O)C[C@@H]4C(C)(C)CC[C@H](O)[C@@]4(C)[C@@H]2CC[C@@H]1[C@H]3O	2%	14µM*	-40%	3%	-1%[38.3 µM]
Nc1ncnc2c1nc(Br)n2C1OC2COP(=O)(O)O[C@@H]2C1O (stereo partly specified)	3%	-3%[57.1 µM]	29%[56.9 µM]	0%[57.1 µM]	·
Cc1cccc(C)c1OCc1cc(C(=O)N2CC3C[C@@H]4CC2C[C@H](C3)C4)no1	2%	0%	-18%	-3%	1%
N#Cc1ccc(C(=O)CN2CCN(c3ccccc3)CC2)cc1	15%	50µM*	-23%	6%	9%
Cc1ccc(S(=O)(=O)N2CCCN(C)CC2)cc1	-1%	28µM*	17%[56.9 µM]	5%	-4%
CC1CN(C(=O)c2ccc(S(=O)(=O)Nc3cccc(C(F)(F)F)c3)cc2)CC(C)O1 (stereo unspecified)	0%	-3%	-17%	-7%	3%
Cc1cc(=S)cc(C)n1CCCO	-34%	13µM*	36%	-12%	1%
O=C(CCl)N1CCCC1c1ccc2c(c1)OCCO2 (stereo unspecified)	-4%	25µM*	?	4%	0%
